# PubChem BioAssay AID588651 (The Scripps Research Institute Molecular Screening Center, 2011)
# Calls of active or inactive are those of the source. Cut-off read from the data, not from the text of the source: active = inhibition above about 65%; inactive = the rest.
# Test system: Fam108b
# Assay: Fam108b inhibition by ABPP, late-stage follow-up, biochemical, gel-based ABPP, recombinant soluble Fam108b, HTS hits, complex proteome (AID 588651);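 note: Fam108b spiked into mouse brain membrane proteome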
# Details: FP-rhodamine labeling in proteome, at 20 µM, stronger effect = higher value
row,SMILES,inhibition
1,Cc1cc(Nc2ccc(Cl)cc2)nc(NCc2ccccc2)n1,0% (inactive)
2,O=C(Nc1ccc(-c2csc(Nc3cccc(C(F)(F)F)c3)n2)cc1)c1cccc(C(F)(F)F)c1,95% (active)
3,O=C(Nc1ccc2[nH]c(=S)sc2c1)Nc1ccccc1F,20% (inactive)
4,O=[N+]([O-])c1ccc(NN=Cc2c[nH]c3ccccc23)c(S(=O)(=O)Nc2ccc(Cl)cc2)c1,0% (inactive)
5,CN(c1ccccc1)S(=O)(=O)c1ccc(NC(=O)c2ccc(-c3ccccc3)cc2)cc1,40% (inactive)
6,O=c1oc(-c2ccccc2F)nc2scc(-c3ccccc3)c12,98% (active)
7,O=C(O)c1ccc(S(=O)(=O)/N=C2\C=C(Nc3ccccc3F)C(=O)c3ccccc32)cc1,0% (inactive)
8,O=C(NN=Cc1ccc(O)cc1)c1cccc(NN=Cc2ccc(O)cc2)c1,60% (inactive)
9,COc1cccc(C=NNC(=O)c2[nH]c(C)c(C(=O)NN=Cc3cccc(OC)c3O)c2C)c1O,75% (active)
10,CSC[C@@H]1NC(=S)N(c2ccc(C)cc2)C1=O,0% (inactive)
11,Cc1[nH]c2c(C)cccc2c1CCNC(=O)c1ccc2c(c1[N+](=O)[O-])C(=O)c1ccccc1C2=O,40% (inactive)
12,O=C(NCC1CC1)c1ccc(Nc2nc3ccc(Br)cc3[nH]2)cc1,0% (inactive)
13,O=C1c2ccccc2-c2onc3ccc(NCCCn4ccnc4)c1c23,0% (inactive)
14,O=C(O)C1Nc2ccc(Br)cc2C2C=CCC12 (centres undefined),0% (inactive)
15,COc1cc2cc(C(=O)NN=Cc3ccccc3Cl)[nH]c2cc1OC,10% (inactive)
16,Cc1[nH]c2ccccc2c1C=NNC(=O)c1cccc(S(=O)(=O)Nc2cccc(C(F)(F)F)c2)c1,60% (inactive)
17,O=C(CCCSc1ccccc1)Nc1nc(-c2ccco2)c(-c2ccco2)s1,0% (inactive)

row,SMILES,inhibition
1,Oc1c(Cl)cc(Cl)c(Cl)c1Cc1c(O)c(Cl)cc(Cl)c1Cl,0% (inactive)
2,CCOC(=O)c1sc(NC(=O)Nc2ccc(Cl)cc2)cc1C,0% (inactive)
3,Oc1oc(-c2ccccc2Br)nc1C=Nc1ccccn1,90% (active)
4,O=C1C(Cl)=C(N2CCC(C(=O)O)CC2)C(=O)c2ccccc21,0% (inactive)
5,O=C(Nc1cccc(C(F)(F)F)c1)Nc1ccc(N2CCCC2)c(S(=O)(=O)Nc2ccccc2Cl)c1,98% (active)
6,N=c1oc2cc(O)ccc2cc1C(=O)Nc1ccc(Br)cc1,0% (inactive)
7,CCN(CC)c1ccc(C2Nc3cccc4cccc(c34)N2)c(O)c1,10% (inactive)
8,Cc1ccc(S(=O)(=O)/N=C2\C=C(Nc3cccc(C(=O)O)c3)C(=O)c3ccccc32)cc1,0% (inactive)
9,Cc1ccc(C)c(-n2c3nc(=O)[nH]c(=O)c-3cc3cc([N+](=O)[O-])ccc32)c1,0% (inactive)
10,Oc1ccccc1-c1nc2c3ccccc3c3ccccc3c2[nH]1,0% (inactive)
11,COc1ccc(-c2csc3nc(-c4ccccc4F)oc(=O)c23)cc1,95% (active)
12,O=C1NC(=S)/C(=C\c2ccc(-c3ccccc3Cl)o2)S1,0% (inactive)
13,Oc1cccc2cc3cccc(O)c3c(O)c12,85% (active)
14,COc1ccc(S(=O)(=O)/N=C2\C=C(Nc3ccc(O)cc3)C(=O)c3ccccc32)cc1,25% (inactive)
15,Brc1ccc(-c2csc(Nc3nc(-c4ccc(Br)cc4)cs3)n2)cc1,50% (inactive)
16,Cc1ccc2nc(CSc3nc(C)ccc3C#N)[nH]c2c1,50% (inactive)
17,Cc1cccc(N=Cc2nc(-c3ccccc3Br)oc2O)n1,10% (inactive)
